# According to the supplement of paper PMC12669032:
# Unmarked numbers belong to inactive results.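 Rule for the calls: active = AUC reduced over 20% with Padj below 0.05 in at least 2 of 3 replicates; inactive = otherwise.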
# Columns and labels:
# Experiment in all cases: growth AUC relative to DMSO control (median of replicates) (fraction); higher = more growth (less inhibition), active = hit call of the paper
# Settings in all cases: 20 µM; 24 h
# Coprococcus comes = tested on: Coprococcus comes
# Summary of the method: (§1)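 Three biological replicates, each grown on a separate day, were combined as a median for every value. In each, a gut bacterial monoculture in mGAM started at OD600 0.05 and grew anaerobically at 37 °C with 20 µM compound (1% DMSO), with OD600 read hourly over 24 h. Area under the growth curve was normalised against the plate median of solvent-only wells, or against row and column medians on the industrial chemical plate, after the minimum OD was set to 0.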
# Escherichia coli ED1a = tested on: Escherichia coli ED1a
# Summary of the method: as §1
# Escherichia coli IAI1 = tested on: Escherichia coli IAI1
# Summary of the method: as §1
# Eubacterium rectale = tested on: Eubacterium rectale
# Summary of the method: as §1
# [1] = tested on: Fusobacterium nucleatum subsp. animalis
# Summary of the method: as §1
# Lactobacillus gasseri = tested on: Lactobacillus gasseri
# Summary of the method: as §1
# Lactobacillus paracasei = tested on: Lactobacillus paracasei
# Summary of the method: as §1
# Odoribacter splanchnicus = tested on: Odoribacter splanchnicus
# Summary of the method: as §1
# [2] = tested on: Parabacteroides distasonis
# Summary of the method: as §1
# Parabacteroides merdae = tested on: Parabacteroides merdae
# Summary of the method: as §1
# Roseburia intestinalis = tested on: Roseburia intestinalis
# Summary of the method: as §1
# Streptococcus salivarius = tested on: Streptococcus salivarius
# Summary of the method: as §1
Structure (SMILES),growth AUC (Coprococcus comes),growth AUC (Escherichia coli ED1a),growth AUC (Escherichia coli IAI1),growth AUC (Eubacterium rectale),growth AUC [1],growth AUC (Lactobacillus gasseri),growth AUC (Lactobacillus paracasei),growth AUC (Odoribacter splanchnicus),growth AUC [2],growth AUC (Parabacteroides merdae),growth AUC (Roseburia intestinalis),growth AUC (Streptococcus salivarius)
c1cc2ccc3ccc4ccc5cccc6c(c1)c2c3c4c56,1.01,1.04,1.01,0.999,0.946,0.994,1.02,1.01,1.04,1.02,1.02,1.02
O.O=C(Nc1ccc([N+](=O)[O-])cc1Cl)c1cc(Cl)ccc1O,0.884,1,0.973,0.952,0.741,0.15 (active),0.3 (active),0.039 (active),0.0373 (active),0.0254 (active),0.869,0.085 (active)
Cc1nn(C)c(F)c1C(=O)Nc1ccccc1C(C)CC(C)C (stereo not given),0.985,1.02,1.01,0.932,0.977,1.03,0.97,0.899,0.96,0.946,0.963,1.02
COc1ccccc1C(=O)NS(=O)(=O)c1ccc(C(=O)NC2CC2)cc1,0.995,1.03,1.02,0.97,1.01,1.21,1,0.989,1.03,1.01,0.978,1.01
CC(C)(C)C(O)/C(=C\c1ccc(Cl)cc1)n1cncn1 (stereo not given),1.03,0.988,1.03,0.978,0.987,0.943,1.05,0.976,0.959,0.948,0.973,0.955
CCC/C(=N\OCC)C1=C(O)CC(C2CCCSC2)CC1=O (stereo not given),1.03,0.988,1.01,1.14,1.03,0.907,0.986,1.01,0.81,1.04,0.937,0.974
COc1cc(OC)nc(NC(=O)NS(=O)(=O)c2c(Cl)nc3ccccn23)n1,0.981,1.01,1.01,1.01,1.13,1.06,1.11,0.984,1.02,1.04,1,1.05
NC(=O)c1nn(-c2c(Cl)cc(C(F)(F)F)cc2Cl)c(N)c1S(=O)C(F)(F)F (stereo not given),0.958,0.964,0.983,1.07,0.945,0.937,0.982,0.948,1.02,0.962,0.992,0.977
CCCCCCCC(=O)Oc1c(Br)cc(C#N)cc1Br,1.01,0.973,0.924,1.15,0.966,0.987,0.863,1.12,0.975,0.922,0.935,0.937
CC(C)NS(=O)(=O)NC(=O)c1cc(NC(N)=O)c(F)cc1Cl,0.928,1.01,0.971,1.01,1,0.907,1.1,0.976,1.02,0.98,0.981,0.887
COc1cc(Cl)ccc1Oc1ccc(Cl)cc1Cl,0.938,0.996,1,0.99,0.851,1,1.16,0.947,0.988,0.929,0.991,1.05
CCOC(=O)C1=NOC(c2ccccc2)(c2ccccc2)C1,0.974,0.974,0.997,0.932,0.956,0.99,1.06,0.944,1.14,0.948,1.01,0.959
CC(C)N(C(=O)CS(=O)(=O)[O-])c1ccc(F)cc1.[Na+],0.982,0.983,0.984,1.02,0.956,1.01,0.957,1.13,1.02,0.995,1.03,0.973
N#Cc1ccccc1NC(=O)c1snc(Cl)c1Cl,0.967,0.993,0.995,1.04,1.09,1,1.01,1.01,1,1.02,0.992,0.991
COC(=O)c1c(Cl)nn(C)c1S(=O)(=O)NC(=O)Nc1nc(OC)cc(OC)n1,1,1.01,1.01,1,1.09,0.882,1.03,0.999,1.01,0.99,1.04,1.05
CCOCCc1ccc(OCCNc2ncnc(CC)c2Cl)c(C)c1C,0.978,0.999,0.961,0.846,1.07,0.883,0.929,1.01,0.903,0.92,0.923,1
CCOC(=O)c1ccc(O)cc1,1,0.974,0.969,1.07,1.05,0.822,0.978,0.988,0.893,0.976,0.888,1.01
Oc1ccc2nc(-c3cscn3)[nH]c2c1,0.994,0.988,0.974,1.01,0.975,0.869,0.997,1.01,1.02,0.958,1.03,1.07
c1ccc(Sc2ccccc2)cc1,1.02,1.03,0.967,1.02,1.08,1.1,1.04,0.503,1.01,1,1.13,0.994
Cc1c(Br)c2ccc(F)cc2n1S(=O)(=O)c1ncn(S(=O)(=O)N(C)C)n1,1.03,0.999,1.11,0.989,1.08,1.04,0.981,0.957,0.861,0.949,1.06,1.06
CCN(Cc1c(F)cccc1Cl)c1c([N+](=O)[O-])cc(C(F)(F)F)cc1[N+](=O)[O-],0.784,0.982,0.986,0.896,0.937,0.896,1.03,1.03,0.934,0.903,0.864,0.926
Br[C@@H]1CC[C@@H](Br)[C@@H](Br)CC[C@H](Br)[C@H](Br)CC[C@H]1Br,0.975,0.944,0.968,1.08,1.03,0.91,0.872,0.992,0.825,1,1.43,0.898
CC(C)(C)C(=O)C(Oc1ccc(Cl)cc1)n1ccnc1 (stereo not given),0.629 (active),1.03,0.994,0.414 (active),1.02,0.918,0.971,0.994,0.938,0.96,0.9,0.963
Cc1c(C(=O)c2c[nH]n(C)c2=O)ccc(S(C)(=O)=O)c1C1=NOCC1,1.02,0.984,0.981,0.99,0.972,0.999,0.954,1.04,1.04,1,0.987,1.01
Cc1ccc(C)c(O)c1,0.988,0.996,1.01,0.958,0.988,1.02,0.953,1,0.991,1.03,0.996,1.09
